# Measured values from ChEMBL document CHEMBL3988442, “University of Dundee, Small-Polar-MMV Screening Library” (2021).
# What was measured:
# [1] = biological target: T1, Aspartate--tRNA(Asp/Asn) ligase (Mycobacterium tuberculosis (strain ATCC 25618 / H37Rv)) (UniProt P9WFW3); test: Assay for Asp RNA synthetase-1 from Mycobacterium tuberculosis; assay type: functional; design: scale not given: direction of the effect not stated beside the values; conditions: 30 µM; further: in the data most compounds retested in dose-response had high values
# T1 sequence (whole entry): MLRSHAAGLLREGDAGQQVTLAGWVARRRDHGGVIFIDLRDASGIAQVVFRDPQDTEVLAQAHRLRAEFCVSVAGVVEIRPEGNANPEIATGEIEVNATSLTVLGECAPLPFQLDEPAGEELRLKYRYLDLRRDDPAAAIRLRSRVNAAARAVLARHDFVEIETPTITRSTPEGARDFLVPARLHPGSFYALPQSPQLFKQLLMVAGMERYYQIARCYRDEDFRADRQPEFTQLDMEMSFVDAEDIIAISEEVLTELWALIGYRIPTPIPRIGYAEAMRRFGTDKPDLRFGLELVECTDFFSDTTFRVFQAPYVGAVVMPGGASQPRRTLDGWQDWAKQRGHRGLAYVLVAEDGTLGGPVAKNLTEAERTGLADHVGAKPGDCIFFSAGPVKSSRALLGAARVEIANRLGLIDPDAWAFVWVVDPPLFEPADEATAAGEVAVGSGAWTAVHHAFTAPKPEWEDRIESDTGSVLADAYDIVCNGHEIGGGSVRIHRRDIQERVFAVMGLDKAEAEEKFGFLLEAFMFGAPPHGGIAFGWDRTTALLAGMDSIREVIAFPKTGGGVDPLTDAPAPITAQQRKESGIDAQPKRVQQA
# [2] = biological target: Shiga toxin 2 (Escherichia coli O157:H7) (UniProt P09385+P09386); test: E. coli 0.157:H7 Shiga Toxin SOP - stx2 screening assay; assay type: functional; design: scale not given: direction of the effect not stated beside the values; conditions: 30 µM
SMILES,Percent Effect [1] [%],Percent Effect [2] [%]
CNC(=O)CS(=O)(=O)C1CCN(S(=O)(=O)c2c(F)cccc2F)CC1,-1.03,-5.55
Cc1cnn(CC2CN(Cc3nc(-c4ccoc4)no3)CCO2)c1 (configuration not stated),-3.63,24
CC(C)c1nc2n(n1)CC(NCc1nnc(-c3ccco3)o1)CC2 (configuration not stated),-3.46,11.7
Cc1nc(C2CCCN(C(=O)C(C)(C)n3cc(Cl)cn3)C2)no1 (configuration not stated),-5.75,-14.3
CS(=O)(=O)NCc1cc2n(n1)CCCN(Cc1nc3ccccc3[nH]1)C2,-3.96,22.6
CN(C)CC(=O)N1C[C@H]2CCC[C@@]2(COc2ccccn2)C1,1.75,13.5
Cc1cc(C[C@@H]2COC[C@@H]2NC(=O)CN2CCCN(C)CC2)on1,-1.58,-5.15
CN(Cc1ccco1)C[C@H]1OC[C@@H]2CCN(Cc3cccs3)C[C@@H]21,3.35,-17.4
CCn1cc(CN2CCCC(CO)(CCc3ccccc3)C2)c(C)n1 (configuration not stated),0.494,-5.78
COCC1CC2(CCN(Cc3cnn(C)c3)CC2)CN1c1ncccn1 (configuration not stated),-0.238,-22.6
Cc1cc(N2CCC(c3nnc(CN(C)C)n3C3CC3)CC2)ccn1,5.21,-33.5
CCOCCC(=O)N1CCCC(c2ncc[nH]2)C1 (configuration not stated),-0.374,-22.5
Cc1cnn(CC2CCCCN2C(=O)c2ccnc(N(C)C)c2)c1 (configuration not stated),1.07,16.2
Cc1ccc(N2CCCC(NCc3ccc(C)o3)C2)nn1 (configuration not stated),-0.626,-32.5
COc1cccc(COCC(=O)N2CCN(CC(C)(C)O)CC2)c1,-1.7,9.82
O=C(CCn1ccc2cc(Br)ccc21)NCc1ccc(C(=O)O)cc1,8.3,30.7
O=C1NCCN1C1CCCN(Cc2coc(-c3ccc(F)cc3)n2)C1 (configuration not stated),-2.94,-27.1
CCO[C@@H]1CO[C@@]2(CCCN(C(=O)c3ccc(OC)c(F)c3)C2)C1,2.11,-23.8
Cc1nn(C)c(N(C)C)c1CNC1CCc2c(F)cccc21 (configuration not stated),-3.35,33.1
O=C(COCC1CC1)N1CCCC(n2cccn2)C1 (configuration not stated),4.67,-15.2
O=C(CCN1C(=O)CCC1=O)Nc1cnn(-c2ccccc2Cl)c1,2.85,1.3
O=C(Nc1ccc(CCN2CCC(O)CC2)cc1)Nc1cccnc1,-0.212,-83.7
CCOC1CCN(C(=O)c2cnn(-c3ccccc3Cl)c2)CC1,2.29,28.9
Cc1cnn(CC2CCCN2Cc2cc(=O)n3cccc(C)c3n2)c1 (configuration not stated),3.68,8
Cc1ccn(-c2ccc(C(=O)N3CCCC(n4ccnc4)C3)cc2)n1 (configuration not stated),3.8,-14.7
CN(C(=O)C1CSCN1S(=O)(=O)c1ccc(F)cc1)C1CC1 (configuration not stated),-0.268,7.34

SMILES,Percent Effect [1] [%],Percent Effect [2] [%]
Cc1noc(C)c1C(=O)NCC(O)c1ccc(F)cc1F (configuration not stated),-2.01,20.4
Cc1nc(CN2CCN(CC(=O)Nc3c(C)cccc3C)CC2)no1,-3.29,-6.23
Cc1nc(C)n(CC2CCCN2CCCOc2ccc(F)cc2)n1 (configuration not stated),-8.6,0.578
Fc1ccc(CNCC2OCCc3cn(CC4CC4)nc32)cc1 (configuration not stated),-2.61,-6.8
Cc1cnn(CC2CCCN2C(=O)c2ccc3cc[nH]c3c2)c1 (configuration not stated),-4.26,1.09
CO[C@@H]1CC[C@@H](N(C)C(=O)COc2ccc(F)cc2)[C@H]1O,3.81,28.3
CN(C)CC1CN(Cc2coc(-c3cccs3)n2)CCO1 (configuration not stated),2.66,-25.6
Cc1ccc(-c2nc(CCNC(=O)CCN3CCOC3=O)co2)cc1,-1.93,-45.5
CSCC(CCO)NC(=O)Nc1cc(C)ccc1C (configuration not stated),6.04,-16.3
Cc1cn2nc(N3CCCN(Cc4noc(C)n4)CC3)sc2n1,-1.65,0.184
CSc1sc(NC(=O)Cc2c(C)nc(C)[nH]c2=O)nc1C,-2.08,-7.28
COCCN1CCN(Cc2cccc(C(N)=O)c2)CC1C (configuration not stated),-1.6,-42.8
Cc1csc(N2CCCN(Cc3noc(C)n3)CC2)n1,1.56,-19.8
COC(=O)Cn1cccc(S(=O)(=O)N2CCC(C)CC2)c1=O,-4.76,-36.3
CN1CCCC1c1cccc(Cc2ccccc2F)n1 (configuration not stated),-0.581,1.7
CCOC(=O)c1sc(NC(=O)CN(C)S(C)(=O)=O)c(C#N)c1C,-4.94,2.91
CC(C)CN1C[C@H]2CCN(c3ncccn3)CC[C@H]2S1(=O)=O,2.71,-33
COC1CC2(CCN(Cc3ccc4c(c3)OCO4)CC2)C1,-2.25,-2.07
COc1cccc(CNC(CN2CCN(C)CC2)c2ccccc2)c1 (configuration not stated),3.94,-26
Cc1nc2ccccc2c(=O)n1CCC(=O)N1CCNC(=O)C1,-5.81,27.4
COCc1noc(-c2ccc(N(C)Cc3cc(C)no3)nc2)n1,0.703,-7.35
Cc1cc(=O)[nH]c(CCNC(=O)C(c2ccc(F)cc2)N(C)C)n1 (configuration not stated),-1.19,-71.7
NC(=O)COc1ccc(CNCc2ccc(F)cc2F)cc1,-4.09,-18.8
c1cnc(N2CCCC(NCc3cccc4c3OCCO4)C2)nc1 (configuration not stated),-1.35,4.24
CSc1ccccc1CN1CCn2nc(CNC(C)=O)cc2C1,6.15,-66.1
